Inconclusive results are not listed. A number with no mark means an inactive call. Calls come from the whole dose curve; as a rule, active = well fitted cell-killing curve with a large enough effect in the repeat runs; inconclusive = weak or mixed curves, or effect the other way; inactive = flat fitted curve, though single readings scatter.
assay: qHTS RealTime-Glo MT Cell Viability Assay in HepG2 cells - 0 hour (AID 1224889); settings: RealTime-Glo luminescence; series mostly up to 76.8 µM; activity change, negative = cytotoxicity: at the top concentration; note: nearly all actives have a fitted effect of over 50% in size
From the text: U.S. Tox21 Program National Center for Advancing Translational Sciences [NCATS] NIH Chemical Genomics Center [NCGC] U.S. Environmental Protection Agency [EPA] National Institutes of Environmental Health Sciences [NIEHS] National Toxicology Program [NTP] U.S. Food and Drug Administration [FDA] Tox21 Assay Overview: Measure of cell viability is critical in the cell-base assay. Analysis of cell viability is necessary for the characterization of cell responses to cytotoxic drugs and environmental stress. A RealTime-Glo MT Cell Viability Assay to monitor cell viability in real time of continues cell culture during 40 hours of compound treatment was used to screen Tox21 10K library compounds in HepG2 cells. The RealTime-Glo MT Cell Viability Assay is a nonlytic, homogeneous, bioluminescent method to measure cell viability in real time using a simple, plate-based method. The assay involves adding NanoLuc luciferase and a cell-permeant prosubstrate to cells in culture. Viable cells reduce the proprietary prosubstrate to generate a substrate for NanoLuc luciferase. This substrate diffuses from cells into the surrounding culture medium, where it is rapidly used by the NanoLuc Enzyme to produce a luminescent signal. The signal correlates with the number of viable cells, making the assay well suited for cytotoxicity studies.
Tox21 Assay Protocol Summary: The mixture of HepG2 cell suspension and reagents were dispensed at 600cells/6 ul/well in 1536-well tissue culture treated black solid bottom plates using a Multidrop dispenser. After the assay plates were incubated at a 37 C/5% CO2 incubator for 5 hours, 23 nL of compounds dissolved in DMSO, positive and negative controls was transferred to the assay plate by a pintool work station. The plates were incubated at 37 C for 40 hours. The luminescence intensity were measured at 0h, 8h, 16h, 24h, 32h and 40h time points using ViewLux plate reader during compound treatment.
% is set by controls: 0 for no effect and ±100 for the full control effect.

Compound | activity change, negative = cytotoxicity
CCOC(=O)c1ncn2c1CN(C)C(=O)c1c(I)cccc1-2 | 1.73% [at 35.3 µM]
CC(C)(C1CCC(O)CC1)C1CCC(O)CC1 (stereo not given) | -16%
c1cncc([C@@H]2CCCCN2)c1 | 2.82%
O=C(Cl)C(Cl)(Cl)Cl | -0.887%
CC[C@H](O)C(C[C@H](C)N(C)C)(c1ccccc1)c1ccccc1 | 0.89%
CC(=O)CN(CC(C)=O)N=O | 4.07%
CC(C)(C)NC[C@H](O)c1ccc(O)cc1Cl | 0.64% [at 35.3 µM]
CN(CCO)CCO | -6.09%
S=C=S | -5.52%
CC(O)CCl (stereo not given) | 5.54%
C=CCC1(C(C)CC)C(=O)NC(=O)NC1=O (stereo not given) | -4.54% [at 35.3 µM]
CON(C)C(=O)Nc1ccc(Br)cc1 | 10.7%
NCC1(CC(=O)O)CCCCC1 | -1.86% [at 35.3 µM]
CN1COCN(Cc2cnc(Cl)s2)/C1=N\[N+](=O)[O-] | 4.12%
C#CC(C)(C)O | 4.26%
CC(C)[C@]12CC(=O)[C@H](C)[C@H]1C2 | 0.47%
CCN(CCO)CCO | 3.43%
O=C1CC(=O)NC(=O)N1 | -8.13%
Nc1c(Cl)c(F)nc(OCC(=O)O)c1Cl | 3.88%
O=S1(=O)OCCO1 | -3.07%

Compound | activity change, negative = cytotoxicity
CCOC(=O)N(C)N=O | 6.11%
O=C(CCl)NCO | 2%
Cn1c(N)nc2c3cccnc3ccc21 | 5.08%
O=C(NC(=O)c1c(F)cccc1F)Nc1cc(Cl)c(F)c(Cl)c1F | -5.85%
O=C(O)c1c(Cl)ccc2cc(Cl)cnc12 | 3.83%
O=C(O)C(Br)(Br)Br | -0.114%
CCOC(=O)C(Cl)Cc1cc(-n2nc(C)n(C(F)F)c2=O)c(F)cc1Cl (stereo not given) | -3.34%
COC(=O)c1ccc(CBr)cc1 | -5.21%
COP(=O)(O)OC | 2.89%
CCC(CC)(CNC(=O)CCCO)c1cccc(OC)c1 | 13.7% [at 35.3 µM]
N#CC(Br)(Br)C(N)=O | -7.42%
Cc1cc(OC(=O)N(C)C)nn1C(=O)N(C)C | 7.63%
C#CCOC(=O)/C=C(C)/C=C/CC(C)CCCC(C)C (stereo not given) | 5.68%
CCC1(c2ccccc2)CCC(=O)NC1=O (stereo not given) | 2.94% [at 35.3 µM]
CCC1(c2cccc(O)c2)CCCCN(C)C1 (stereo not given) | 0.499% [at 35.3 µM]
ClCOCCl | 0.952%
CC[C@@H](CO)NC(=O)[C@@H]1C=C2c3cccc4c3c(cn4C)C[C@H]2N(C)C1 | 7.26% [at 35.3 µM]
COc1cc(CCN)cc(OC)c1OC | 2.24%
O=C(Cl)c1ccccc1 | -0.649%
CC(C)(O)C(Cl)(Cl)Cl | -0.225% [at 35.3 µM]
